Measurements from the supplement of paper PMC10849652.
Targets with a hit are over-represented here; the source holds about 8,800 in all. About 0.5% of all pairs of compound and target were hits. Unmarked numbers belong to inactive results.

Experiments:
Assay in all cases: log2 fold change, soluble protein after heating vs DMSO (PISA); higher = thermal stabilisation; K562 lysate, 10 uM; active = over 0.2 and 3.5 SD of the protein, either way, in both replicates (recomputed)
lapatinib = compound: CS(=O)(=O)CCNCc1ccc(-c2ccc3ncnc(Nc4ccc(OCc5cccc(F)c5)c(Cl)c4)c3c2)o1 [lapatinib]
Outline: (§1)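 To prepare the extract, K562 pellets were dounce-homogenised in PBS pH 7.4 with 1 mM MgCl2, giving crude material at 1 mg/mL protein. This was treated with 10 μM compound for 30 min, then heated in aliquots for 3 min over 48°C-58°C before pooling and addition of NP-40 to 0.5% at 4°C. Centrifugation at 21,000xg for 90 min left soluble protein in the supernatant, which TMTpro 16plex LC-MS/MS quantified with equalised channel sums. Results are log-two fold changes in thermal stability compared with solvent controls, from duplicates.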

pictilisib = compound: CS(=O)(=O)N1CCN(Cc2cc3nc(-c4cccc5[nH]ncc45)nc(N4CCOCC4)c3s2)CC1 [pictilisib]
Outline: as §1

crizotinib = compound: C[C@@H](Oc1cc(-c2cnn(C3CCNCC3)c2)cnc1N)c1c(Cl)ccc(F)c1Cl [crizotinib]
Outline: as §1

[1] = compound: C[C@H](C1=CC=C(C=C1)C(=O)NC2=C3C=CNC3=NC=C2)N
Outline: as §1

duvelisib = compound: C[C@H](Nc1ncnc2nc[nH]c12)c1cc2cccc(Cl)c2c(=O)n1-c1ccccc1 [duvelisib]
Outline: as §1

gandotinib = compound: Cc1cc(Nc2cc(CN3CCOCC3)c3nc(C)c(Cc4ccc(Cl)cc4F)n3n2)n[nH]1 [gandotinib]
Outline: as §1

tozasertib = compound: Cc1cc(Nc2cc(N3CCN(C)CC3)nc(Sc3ccc(NC(=O)C4CC4)cc3)n2)n[nH]1 [tozasertib]
Outline: as §1

doramapimod = compound: Cc1ccc(-n2nc(C(C)(C)C)cc2NC(=O)Nc2ccc(OCCN3CCOCC3)c3ccccc23)cc1 [doramapimod]
Outline: as §1

bafetinib = compound: Cc1ccc(NC(=O)c2ccc(CN3CC[C@H](N(C)C)C3)c(C(F)(F)F)c2)cc1Nc1nccc(-c2cncnc2)n1 [bafetinib]
Outline: as §1

[2] = compound: Cc1cccc(CC(=O)N2CCc3c2ccc(-c2cn(C)c4ncnc(N)c24)c3F)n1
Outline: as §1

Chain of UniProt P49918 (P49918 whole entry, looked up): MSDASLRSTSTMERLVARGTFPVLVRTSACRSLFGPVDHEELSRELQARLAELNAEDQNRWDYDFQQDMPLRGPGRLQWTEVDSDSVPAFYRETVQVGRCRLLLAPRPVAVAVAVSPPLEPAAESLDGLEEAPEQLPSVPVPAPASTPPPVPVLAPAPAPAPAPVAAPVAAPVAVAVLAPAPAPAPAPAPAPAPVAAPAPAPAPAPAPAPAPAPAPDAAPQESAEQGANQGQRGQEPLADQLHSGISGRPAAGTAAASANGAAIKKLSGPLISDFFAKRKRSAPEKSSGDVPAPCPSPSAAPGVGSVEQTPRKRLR
Chain of UniProt O95067 (O95067 whole entry, looked up): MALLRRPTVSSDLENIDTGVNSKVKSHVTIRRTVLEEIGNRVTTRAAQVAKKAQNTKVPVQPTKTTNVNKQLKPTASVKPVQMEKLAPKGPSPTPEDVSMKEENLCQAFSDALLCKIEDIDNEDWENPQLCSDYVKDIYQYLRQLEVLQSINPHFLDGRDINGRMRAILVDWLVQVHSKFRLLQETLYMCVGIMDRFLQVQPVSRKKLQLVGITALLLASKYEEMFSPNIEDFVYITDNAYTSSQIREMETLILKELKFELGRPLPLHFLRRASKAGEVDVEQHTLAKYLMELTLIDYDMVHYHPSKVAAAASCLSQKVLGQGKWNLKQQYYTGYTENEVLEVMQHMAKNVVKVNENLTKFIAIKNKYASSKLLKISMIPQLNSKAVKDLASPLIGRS
Chain of UniProt O75794 (O75794 whole entry, looked up): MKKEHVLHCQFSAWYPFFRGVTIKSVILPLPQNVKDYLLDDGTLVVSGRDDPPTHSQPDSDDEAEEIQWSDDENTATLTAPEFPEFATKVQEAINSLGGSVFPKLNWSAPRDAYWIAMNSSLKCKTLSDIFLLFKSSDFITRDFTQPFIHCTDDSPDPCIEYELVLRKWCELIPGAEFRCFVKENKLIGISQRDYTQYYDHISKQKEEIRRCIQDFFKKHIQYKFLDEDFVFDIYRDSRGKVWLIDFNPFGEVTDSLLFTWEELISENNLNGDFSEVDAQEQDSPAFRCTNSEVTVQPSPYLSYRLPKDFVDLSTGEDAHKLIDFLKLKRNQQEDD
Chain of UniProt Q12873 (Q12873 whole entry, looked up): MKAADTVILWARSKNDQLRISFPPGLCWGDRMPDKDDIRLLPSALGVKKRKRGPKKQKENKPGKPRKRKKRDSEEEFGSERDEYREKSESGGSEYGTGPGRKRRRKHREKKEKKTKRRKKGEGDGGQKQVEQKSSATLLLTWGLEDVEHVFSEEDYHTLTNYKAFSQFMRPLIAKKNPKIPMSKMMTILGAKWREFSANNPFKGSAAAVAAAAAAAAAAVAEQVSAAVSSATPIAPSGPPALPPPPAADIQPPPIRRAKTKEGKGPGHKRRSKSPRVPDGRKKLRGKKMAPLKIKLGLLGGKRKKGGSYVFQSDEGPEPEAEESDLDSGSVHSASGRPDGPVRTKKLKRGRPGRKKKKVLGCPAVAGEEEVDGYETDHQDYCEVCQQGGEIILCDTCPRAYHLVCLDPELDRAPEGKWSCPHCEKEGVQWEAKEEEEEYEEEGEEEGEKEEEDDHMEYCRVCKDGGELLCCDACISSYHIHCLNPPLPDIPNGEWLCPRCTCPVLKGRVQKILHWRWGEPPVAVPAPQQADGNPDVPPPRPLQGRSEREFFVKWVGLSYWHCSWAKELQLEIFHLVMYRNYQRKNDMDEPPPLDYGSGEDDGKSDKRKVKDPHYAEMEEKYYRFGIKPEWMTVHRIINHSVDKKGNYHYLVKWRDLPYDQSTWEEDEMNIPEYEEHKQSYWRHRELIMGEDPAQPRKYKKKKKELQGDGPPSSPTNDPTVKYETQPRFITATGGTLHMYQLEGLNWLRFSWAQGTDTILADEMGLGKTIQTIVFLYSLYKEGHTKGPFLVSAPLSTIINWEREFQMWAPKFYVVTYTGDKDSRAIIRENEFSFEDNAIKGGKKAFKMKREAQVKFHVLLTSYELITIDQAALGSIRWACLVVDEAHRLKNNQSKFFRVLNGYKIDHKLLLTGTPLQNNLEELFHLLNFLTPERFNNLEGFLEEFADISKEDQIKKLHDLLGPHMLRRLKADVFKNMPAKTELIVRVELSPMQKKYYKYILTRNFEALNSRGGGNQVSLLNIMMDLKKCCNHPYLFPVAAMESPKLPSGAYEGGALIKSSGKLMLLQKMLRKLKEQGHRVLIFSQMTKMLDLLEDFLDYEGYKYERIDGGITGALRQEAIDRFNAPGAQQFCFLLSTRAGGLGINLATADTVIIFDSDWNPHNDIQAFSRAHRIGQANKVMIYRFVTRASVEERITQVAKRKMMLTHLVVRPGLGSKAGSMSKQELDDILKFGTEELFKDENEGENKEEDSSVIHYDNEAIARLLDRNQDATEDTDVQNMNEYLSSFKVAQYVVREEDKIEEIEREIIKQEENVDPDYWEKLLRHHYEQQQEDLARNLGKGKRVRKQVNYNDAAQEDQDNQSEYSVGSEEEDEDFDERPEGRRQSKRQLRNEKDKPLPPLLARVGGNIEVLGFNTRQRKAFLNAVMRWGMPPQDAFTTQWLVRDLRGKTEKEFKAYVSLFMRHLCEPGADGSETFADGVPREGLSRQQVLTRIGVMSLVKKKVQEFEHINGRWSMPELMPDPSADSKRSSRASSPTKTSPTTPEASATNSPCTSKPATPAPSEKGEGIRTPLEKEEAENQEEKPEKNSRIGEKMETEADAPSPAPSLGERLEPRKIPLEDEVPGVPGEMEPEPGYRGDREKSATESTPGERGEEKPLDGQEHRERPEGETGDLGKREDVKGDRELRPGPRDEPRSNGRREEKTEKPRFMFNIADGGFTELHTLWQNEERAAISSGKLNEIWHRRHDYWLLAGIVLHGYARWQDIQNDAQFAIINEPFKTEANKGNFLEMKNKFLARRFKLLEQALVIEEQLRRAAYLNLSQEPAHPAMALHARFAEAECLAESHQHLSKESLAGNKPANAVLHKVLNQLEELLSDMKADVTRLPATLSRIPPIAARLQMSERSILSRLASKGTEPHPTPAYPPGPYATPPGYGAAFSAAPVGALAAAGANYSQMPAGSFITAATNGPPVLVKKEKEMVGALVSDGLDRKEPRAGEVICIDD
Chain of UniProt P55212 (P55212 whole entry, looked up): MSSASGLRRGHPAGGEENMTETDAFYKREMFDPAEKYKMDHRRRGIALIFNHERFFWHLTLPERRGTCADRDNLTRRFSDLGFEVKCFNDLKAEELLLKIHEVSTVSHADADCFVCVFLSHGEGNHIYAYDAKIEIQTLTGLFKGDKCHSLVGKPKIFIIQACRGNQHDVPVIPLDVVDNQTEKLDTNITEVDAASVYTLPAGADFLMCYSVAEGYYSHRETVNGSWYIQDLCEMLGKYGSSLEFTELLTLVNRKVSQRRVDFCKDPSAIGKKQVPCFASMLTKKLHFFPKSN
Chain of UniProt P21953 (P21953 whole entry, looked up): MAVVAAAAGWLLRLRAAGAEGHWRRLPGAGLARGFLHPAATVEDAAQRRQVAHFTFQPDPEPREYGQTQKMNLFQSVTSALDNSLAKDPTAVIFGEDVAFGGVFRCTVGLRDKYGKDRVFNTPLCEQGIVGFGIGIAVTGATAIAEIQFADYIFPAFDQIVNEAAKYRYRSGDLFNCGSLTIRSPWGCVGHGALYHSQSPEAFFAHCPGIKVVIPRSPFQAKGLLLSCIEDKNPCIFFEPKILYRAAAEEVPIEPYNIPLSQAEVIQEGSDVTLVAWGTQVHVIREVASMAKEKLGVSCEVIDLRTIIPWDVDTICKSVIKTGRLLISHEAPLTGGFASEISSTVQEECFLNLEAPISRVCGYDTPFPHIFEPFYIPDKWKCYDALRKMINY
Chain of UniProt O76039 (O76039 whole entry, looked up): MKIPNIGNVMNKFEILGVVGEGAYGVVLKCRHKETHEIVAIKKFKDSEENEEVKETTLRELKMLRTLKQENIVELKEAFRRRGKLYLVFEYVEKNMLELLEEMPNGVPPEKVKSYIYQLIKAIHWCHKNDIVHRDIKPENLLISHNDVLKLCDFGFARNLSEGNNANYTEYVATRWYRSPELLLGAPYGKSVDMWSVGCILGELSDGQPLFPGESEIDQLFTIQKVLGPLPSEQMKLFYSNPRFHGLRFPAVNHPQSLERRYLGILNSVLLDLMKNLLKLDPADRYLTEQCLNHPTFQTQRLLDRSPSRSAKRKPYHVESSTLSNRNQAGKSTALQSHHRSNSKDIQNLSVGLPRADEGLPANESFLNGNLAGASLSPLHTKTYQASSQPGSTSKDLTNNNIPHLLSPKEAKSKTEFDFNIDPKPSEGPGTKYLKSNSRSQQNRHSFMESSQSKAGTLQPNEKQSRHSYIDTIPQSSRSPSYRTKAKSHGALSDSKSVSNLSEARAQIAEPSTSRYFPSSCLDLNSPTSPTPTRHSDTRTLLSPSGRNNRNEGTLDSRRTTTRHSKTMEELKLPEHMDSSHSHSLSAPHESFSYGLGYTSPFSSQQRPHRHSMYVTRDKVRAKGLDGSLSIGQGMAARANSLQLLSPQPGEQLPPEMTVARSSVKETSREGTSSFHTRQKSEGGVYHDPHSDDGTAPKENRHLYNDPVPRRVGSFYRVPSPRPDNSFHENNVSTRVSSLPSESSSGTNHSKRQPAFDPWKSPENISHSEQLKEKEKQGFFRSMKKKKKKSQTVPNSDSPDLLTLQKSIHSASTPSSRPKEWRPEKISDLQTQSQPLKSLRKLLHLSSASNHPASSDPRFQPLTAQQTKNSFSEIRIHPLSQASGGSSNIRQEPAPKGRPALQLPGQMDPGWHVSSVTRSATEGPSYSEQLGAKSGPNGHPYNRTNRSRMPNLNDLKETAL
Chain of UniProt Q6P1S2 (Q6P1S2 whole entry, looked up): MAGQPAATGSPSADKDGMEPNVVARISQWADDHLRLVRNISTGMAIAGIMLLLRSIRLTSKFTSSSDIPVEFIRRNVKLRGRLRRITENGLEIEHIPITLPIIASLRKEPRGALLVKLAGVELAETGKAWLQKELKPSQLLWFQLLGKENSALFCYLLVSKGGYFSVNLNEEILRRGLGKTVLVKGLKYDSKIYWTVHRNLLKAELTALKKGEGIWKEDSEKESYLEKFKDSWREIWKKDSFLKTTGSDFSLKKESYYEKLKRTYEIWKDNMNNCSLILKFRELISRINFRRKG

Target | log2 fold change (lapatinib) | log2 fold change (pictilisib) | log2 fold change (crizotinib) | log2 fold change [1] | log2 fold change (duvelisib) | log2 fold change (gandotinib) | log2 fold change (tozasertib) | log2 fold change (doramapimod) | log2 fold change (bafetinib) | log2 fold change [2]
CENPQ (UniProt Q7L2Z9) | 0.101 | 0.015 | -0.028 | -0.226 | -0.027 | 0.071 | -0.196 | 0.001 | 0.017 | -0.013
CHAC2 (UniProt Q8WUX2) | 0.038 | -0.011 | 0.003 | 0.57 (active) | 0.038 | -0.161 | 0.015 | -0.01 | -0.018 | -0.198
CASP6 (UniProt P55212) | 0.024 | -0.004 | 0.009 | 0.195 | 0.003 | -0.02 | 0.022 | 0.013 | 0.054 | -0.038
CDK2 (UniProt P24941) | -0.026 | 0.028 | 0 | – | -0.026 | 0.403 (active) | 0.008 | 0.004 | 0.042 | -0.001
CCDC47 (UniProt Q96A33) | -0.05 | 0.005 | -0.016 | -0.012 | -0.03 | -0.145 | -0.009 | -0.018 | -0.031 | 0.049
ATE1 (UniProt O95260) | -0.03 | -0.047 | -0.068 | 0.032 | – | -0.019 | – | 0.043 | -0.039 | 0.009
CHD3 isoform 3 (UniProt Q12873) | -0.022 | -0.02 | 0.009 | 0.014 | -0.022 | -0.013 | -0.002 | 0.028 | -0.047 | 0.033
AURKA (UniProt O14965) | -0.101 | 0.112 | – | -0.071 | -0.006 | 1 (active) | – | -0.061 | -0.09 | -0.062
CARHSP1 (UniProt H3BNU9) | -0.101 | -0.186 | – | 0.16 | – | -0.329 | – | – | 0 | 0.341
ATF7IP2 (UniProt Q5U623) | -0.03 | 0.05 | -0.215 | 0.05 | – | 0.027 | – | 0.073 | -0.023 | -0.155
CDC123 (UniProt O75794) | 0.016 | -0.011 | -0.012 | 0.032 | 0.02 | 0.335 (active) | -0.022 | -0.032 | -0.049 | -0.048
CARHSP1 (UniProt Q9Y2V2) | -0.014 | -0.08 | 0.011 | -0.053 | 0.003 | 0.047 | 0.003 | -0.012 | -0.033 | 0.019
BTK isoform 2 (UniProt Q06187) | -0.015 | -0.041 | – | -0.148 | 0.018 | 0.101 | -0.012 | 0.031 | -0.043 | 0.178
BCKDHB (UniProt P21953) | 0.005 | -0.043 | -0.055 | 0.083 | 0.026 | 0.015 | 0.09 | 0.064 | -0.052 | -0.017
BICRA (UniProt Q9NZM4) | -0.099 | 0.052 | -0.059 | -0.027 | 0.105 | 0.171 | – | 0.014 | 0.078 | 0.133
BAG4 (UniProt O95429) | 0.013 | -0.174 | 0.06 | -0.056 | 0.043 | 0.102 | 0.011 | -0.043 | -0.002 | 0.004
CDKN1C (UniProt P49918) | 0.027 | -0.033 | 0.105 | -0.025 | -0.035 | -0.046 | -0.095 | -0.045 | 0.049 | 0.071
C6orf120 (UniProt Q7Z4R8) | -0.113 | 0.032 | – | -0.03 | -0.036 | -0.037 | – | – | 0.045 | -0.169
CEP295 isoform 3 (UniProt Q9C0D2) | -0.038 | 0.057 | 0.004 | -0.365 (active) | – | 0.058 | 0.111 | 0.059 | 0.031 | 0.072
C3orf33 (UniProt Q6P1S2) | 0.09 | 0.059 | -0.051 | -0.541 | 0.101 | 0.14 | – | -0.025 | -0.046 | 0.263
CDK8 (UniProt P49336) | -0.035 | -0.033 | -0.032 | 0.129 | -0.075 | -0.065 | – | 0.322 | -0.043 | 0.119
C18orf25 isoform 2 (UniProt Q96B23) | -0.001 | -0.235 | – | -0.017 | 0.017 | 0.061 | 0.001 | – | -0.025 | -0.021
BRD2 isoform 2 (UniProt P25440) | 0.014 | 0.012 | 0.024 | 0.128 | -0.007 | -0.133 | 0 | -0.084 | -0.131 | -0.186
CEP41 (UniProt Q9BYV8) | -0.017 | 0.039 | 0.062 | 0.047 | -0.013 | 0.003 | 0.086 | 0.044 | -0.067 | 0.007
CCNB2 (UniProt O95067) | -0.048 | -0.091 | -0.018 | -0.016 | 0.032 | -0.108 | 0.023 | 0.009 | -0.035 | 0.068
CBX5 (UniProt P45973) | 0.06 | 0.024 | -0.023 | -0.187 | -0.036 | 0.077 | 0.006 | 0.006 | -0.001 | 0.064
BTRC (UniProt Q9Y297) | 0.01 | -0.008 | – | 0.018 | – | 0.073 | -0.01 | – | -0.027 | 0.065
CAD (UniProt H7BZB3) | – | – | – | 0.069 | – | 0.036 | -0.062 | – | – | 0.057
CDKL5 (UniProt O76039) | -0.207 | – | -0.167 | -0.128 | 0.073 | 0.537 | 0.024 | -0.057 | – | -0.073
BAHCC1 (UniProt Q9P281) | -0.117 | – | -0.191 | -0.956 (active) | 0.002 | 0.006 | 0.052 | 0.137 | – | 0.234
